Hits are enriched below; roughly 6.5% of the tested compounds scored in any of these assays.
HCMV antiviral – inhibitors of human cytomegalovirus. HFF cells, HCMV-luciferase reporter, 72 h; hits give low values. 410,000 tested, 4.5% active. activity change, negative = inhibition, % at 57.5 µM; in the data active = activity change below about -60%; inconclusive = no clear call, values can overlap the other calls; inactive = above about -39%
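Two compound doses tested in HFFs infected with HCMV-luciferase, MOI 1 PFU/cell, 72 h at 37C. Lysate luminescence read with OneGlo; data normalized against buffer-only and 10uM Salinomycin inhibitor controls.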
Vaccinia mCherry – vaccinia inhibition (mCherry reporter). 310,000 tested, 0.63% active. Vaccinia virus mCherry reporter infection, fluorescence. Potency, µM (series often up to 36.5 µM), without a hit: top-dose activity change, negative = inhibition, hits mostly inhibitors; calls by dose curve; tested in A549 cells; also: potency is read from the fitted curve at half-maximal effect; nearly all actives have a fitted effect of over 35% in size
LASV entry inh – blocks Lassa virus binding to or entry into cells; Lassa virus pseudotype entry inhibition, cell reporter; Potency, µM (top dose mostly 37.9 µM), inactives show top-dose activity change, negative = inhibition, hits mostly inhibitors; 300,000 tested, 1.2% active; calls by dose curve; tested in HEK293 cells; also: potency is read from the fitted curve at half-maximal effect; nearly all actives have a fitted effect of over 50% in size
Vaccinia Venus – inhibitors of vaccinia virus (Venus reporter). Vaccinia virus Venus reporter expression, fluorescence. Potency, µM (highest dose often 36.5 µM), without a hit: top-dose activity change, negative = inhibition, usual class: inhibitors. 330,000 tested, 0.46% active. AID 720580; calls by dose curve; tested in A549 cells; also: potency is read from the fitted curve at half-maximal effect; nearly all actives have a fitted effect of over 30% in size
MARV entry inh – blocks Marburg virus binding to or entry into cells; Marburg virus pseudotyped entry inhibition, cell reporter; Potency, µM (highest dose often 37.8 µM), for inactives: top-dose activity change, negative = inhibition, actives largely listed as inhibitors; 300,000 tested, 1.8% active; AID 540276; calls by dose curve; tested in HEK293 cells; also: potency is read from the fitted curve at half-maximal effect
FMDV inh – blocks foot and mouth disease virus; FMDV antiviral cell-based qHTS; Potency, µM (doses to about 57.9 µM), without a hit: at the highest dose activity change, negative = inhibition, usual class: inhibitors; 410,000 tested, 1.2% active; AID 1159524; calls by dose curve; tested in HEK293T cells; also: read-out not given here; potency is read from the fitted curve at half-maximal effect; nearly all actives have a fitted effect of over 45% in size
Numbers without * were called inactive; i = inactive; u = inconclusive; x = no result given; [ ] = remark or other dose. % is scaled to controls: 0 for no effect and ±100 for the full control effect.

SMILES | HCMV antiviral | Vaccinia mCherry | LASV entry inh | Vaccinia Venus | MARV entry inh | FMDV inh
Cc1nc(C(F)(F)F)c(C(=O)N/N=C(\N)c2ccccn2)s1 | -33.5 | 2.51µM* | u | u | u | 2.8%
CC(=O)Oc1c2c(c(CC=C(C)C)c3c1C(=O)C1=CC4CC5C(C)(C)OC(C/C=C(\C)C(=O)O)(C4=O)[C@]15O3)OC(C)(CCC=C(C)C)C=C2 (stereo partly drawn) | x | 11.2µM* | x | u | x | 3.98µM*
CCO/C(=C/c1sc2ccc(OC)cc2[n+]1CCCS(=O)(=O)[O-])CC | 14.8 | x | -7.1% | x | 5.8% | -19.4%
O=C(CC1N=C2c3ccccc3N=C(SCC(=O)Nc3cccc(C(F)(F)F)c3)N2C1=O)NCc1cccs1 (stereo not drawn) | -15.7 | 6.9% | 1.1%[46.1 µM] | 1.3% | u | -17.5%
NC(=O)CSc1ccc2nnc(-c3ccncc3)n2n1 | x | 36.7% | x | -5.4% | x | x
C[n+]1c2n(c3ccccc31)N=C(c1ccccc1)CS2 | -92.3* | -6.3% | u | -18.6% | u | u
COc1ccc(-c2nc3sc(CCNC(=O)C(=O)Nc4ccc(C)c(F)c4)c(C)n3n2)cc1 | 20.3 | -3.0% | -15.9%[46.1 µM] | -7.4% | x | 28.3%
Cc1ccccc1-c1nc2cc(NC(=O)COc3ccc(F)cc3)ccc2o1 | 59.2 | -9.1% | u | -8.2% | 7.5%[46.1 µM] | 13.8%
COc1cc(C(=O)Nc2nc(-c3ccc(Cl)cc3)c(C)s2)ccc1OCC(=O)Nc1ccc(F)cc1 | -29.9 | -11.0% | 10µM* | -10.2% | u | 28.2µM*
Nc1ccccc1NC(=O)c1ccccc1 | 44.8 | u | -6.3% | -22.0% | -2.7% | 14.6%
Cc1ccc(NC(=O)c2c(C)oc3ccc(O)c(CN4CCOCC4)c23)c(C)c1 | 10.2 | -3.7% | -13.5%[46.1 µM] | 1.3% | 8.1%[46.1 µM] | -20.0%
CCCN1[C@@H]2c3ccc(-c4ccccc4)c(=O)n3C[C@@H]2[C@@H](CO)[C@@H]1C(=O)N[C@@H](C)c1ccccc1 | 6.8 | x | x | x | x | x
Cc1ccc(C(=O)c2oc3ccccc3c2NC(=O)Cc2coc3cc(C)ccc23)cc1 | 4.3 | -0.1% | 3.2%[46.1 µM] | -15.8% | u | 22.1%
CC(=O)N1CCN(C(=O)CCc2nc3ccccc3c(=O)[nH]2)CC1 | 3.3 | x | 15.3% | x | 21.4% | -25.3%
COc1ccc(S[C@]2(C(=O)N3CCCC3)CC(=O)N(c3ccc(Cl)cc3)[C@@H]2c2ccc(OC)cc2)cc1 | -20.1 | x | x | x | x | x
CCCCC/C=C\C/C=C\C/C=C\C/C=C\CCCC(=O)O[C@@H](CO)COC(=O)CCCCCCCCCCCCCCCCC | x | -17.0%[3.33 µM] | x | -11.2%[3.33 µM] | x | -10.2%[6.7 µM]
COc1cc(/C=C/C(=O)OCC(=O)N2c3ccccc3NC(=O)C2(C)C)cc(OC)c1OC | -3.3 | x | x | x | x | 28.2µM*
Cc1ccc(Cl)cc1N1CCN(C(=O)C2CCN(S(=O)(=O)c3cccnc3)CC2)CC1 | -30.3 | u | u | u | u | 15.8µM*
Cc1ccc(S(=O)(=O)c2nnn3c2nc(NC2CCCCC2)c2sccc23)cc1C | -91.6* | u | u | u | x | -10.0%
COc1cccc(Cn2c(=O)n(-c3cccc(Cl)c3C)c(=O)c3c4c(sc32)CN(C(C)=O)CC4)c1 | u | -9.7% | 8.5%[46.1 µM] | -0.7% | x | -23.7%
CC1=C([N+](=O)[O-])C(c2cccc(Br)c2)C2=C(N1)c1ccccc1C2=O (stereo not drawn) | -89.7* | x | u | x | 1.3µM* | u
CCOc1ccc(Nc2oc(-c3ccc(COc4ccc(OC)cc4)o3)nc2C#N)cc1 | -80.9* | u | -1.9%[46.1 µM] | -24.2% | -24.8%[46.1 µM] | -19.5%
COc1ccc(-c2n[nH]c(C)c2-c2ccc(Cl)cc2)c(O)c1 | u | x | u | u | -13.8% | u
CCC(C)[C@H](NC(=O)c1cc2cc(Cl)ccc2n1C)C(=O)N1CCC(C(=O)O)CC1 (stereo partly drawn) | -67.6* | i | -0.3%[46.1 µM] | -10.0% | 0.2%[46.1 µM] | -5.9%
CNC(=S)NNC(=O)c1ccccc1Br | 15.0 | -13.6% | u | -11.2% | u | 4.6%
O=C(c1ccc(Cl)c(S(=O)(=O)Nc2ccc(F)cc2)c1)N1CCN(c2ccccn2)CC1 | -18.3 | x | u | x | 14.6µM* | -4.7%
c1ccc2oc(-c3csc(N4CCOCC4)n3)cc2c1 | -11.1 | -10.5% | u | -19.3% | 7.94µM* | -58.7%
C#CC(=O)N(c1ccc(OC)cc1OC)C(C(=O)NC1CCCC1)c1cccs1 (stereo not drawn) | -99.5* | 10µM* | u | 10µM* | u | u
COC(=O)C1=C(C)N(Cc2ccccc2)C(=NCC2CC2)NC1c1ccccc1 (stereo not drawn) | x | x | x | x | -0.8%[14.2 µM] | x
CCc1c(C)c(C#N)c2[nH]c3ccccc3n2c1=S | -101.5* | -8.4% | u | 6.0% | 2.1%[46.1 µM] | u
